# Measured values reported in PubChem BioAssay (EPA / NIEHS).
# Records with an inconclusive call do not appear. Active and inactive are the calls of the source. Rule for the calls, unless noted: active = hit-call score of the fitted dose curve at least 0.9, where 1 is the maximum; inconclusive = response in the unintended direction; inactive = score below 0.9.
# Columns and labels:
# [1] = molecular target: human Ephrin type-B Receptor 2 (EphB2), EPHB2 (gene 2048) (UniProt P29323); experiment: NVS_ENZ_hEphB2: NovaScreen (NVS) Enzymatic Assay for human Ephrin type-B Receptor 2 (EphB2) (AID 2283156)
# Summary of the method: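 Compounds were first tested in duplicate at 25 uM, with hits rerun singly in concentration series up to 50 uM. Enzyme activity on fluorescent substrate was read at 1 h by mobility-shift separation, scored as signal loss relative to DMSO.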
# [2] = system: rat Monoamine Oxidase, MAO-A, Central (MAOAC), gene 29253; experiment: NVS_ENZ_rMAOAC: NovaScreen (NVS) Enzymatic Assay for rat Monoamine Oxidase, MAO-A, Central (MAOAC) (AID 2283243);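 note: potency refers to inhibition seen as signal drop below DMSO baseline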
# Summary of the method: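 Scintillation read-out of MAO-A activity in rat brain lysate, 1.5 h post-dosing. Primary single-concentration screen: 25 uM, duplicate; actives re-tested in concentration series. DMSO = negative control/baseline.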
# [3] = molecular target: human Epidermal Growth Factor Receptor (EGFR), EGFR (gene 1956) (UniProt P00533); experiment: NVS_ENZ_hEGFR: NovaScreen (NVS) Enzymatic Assay for human Epidermal Growth Factor Receptor (EGFR) (AID 2283151)
# Summary of the method: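 Cell-free kinase assay, fluorescence plus electrophoretic mobility shift separating substrate and product, read 1 hour after dosing; loss of signal vs DMSO. Duplicate screen at 25 uM, then concentration-response to 50 uM.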
# [4] = molecular target: human Matrix Metalloproteinase-1 (MMP1), MMP1 (gene 4312) (UniProt P03956); experiment: NVS_ENZ_hMMP1: NovaScreen (NVS) Enzymatic Assay for human Matrix Metalloproteinase-1 (MMP1) (AID 2283181)
# Summary of the method: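 Cell-free fluorescent substrate assay of human MMP1, read after 1 h. A single 25 uM duplicate screen was followed by concentration series to a maximum of 50 uM for actives meeting threshold; inhibition analysed against DMSO baseline.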
# [5] = molecular target: Protein deacetylase HDAC6 (Homo sapiens) (UniProt Q9UBN7); experiment: NVS_ENZ_hHDAC6: NovaScreen (NVS) Enzymatic Assay for human Histone Deacetylase 6 (HDAC6) (AID 2283164)
# Summary of the method: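 Concentration-response runs up to 50 uM followed a duplicate 25 uM single-point screen. Deacetylase activity of recombinant human HDAC6 read by fluorescence after 1 h, with mobility-shift separation of substrate and product; DMSO as baseline.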
# [6] = molecular target: human Fibroblast Growth Factor Receptor 1 (FGFR1), FGFR1 (gene 2260) (UniProt P11362); experiment: NVS_ENZ_hFGFR1: NovaScreen (NVS) Enzymatic Assay for human Fibroblast Growth Factor Receptor 1 (FGFR1) (AID 2283159)
# Summary of the method: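 Cell-free recombinant kinase with fluorescent substrate, product separated by electrophoretic mobility shift; read 1 hour after dosing, loss of signal relative to DMSO. Initial screen in duplicate at 25 uM, actives followed in concentration series.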
# [7] = molecular target: human Mitogen-Activated Protein Kinase 1 (MAPK 1), MAPK1 (gene 5594) (UniProt P28482); experiment: NVS_ENZ_hMAPK1: NovaScreen (NVS) Enzymatic Assay for human Mitogen-Activated Protein Kinase 1 (MAPK 1) (AID 2283175)
# Summary of the method: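 Cell-free recombinant human MAPK1 enzymatic assay, fluorescence/electrophoretic mobility shift read at 1 h; loss of signal vs DMSO. Primary screen in duplicate at 25 uM; actives (e.g. ≥30% inhibition) run as concentration-response up to 50 uM.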
# [8] = molecular target: rat Neurotensin Receptor (NTS), Ntsr1 (gene 366274) (UniProt P20789); experiment: NVS_GPCR_rNTS: NovaScreen (NVS) G Protein-Coupled Receptor Assay for rat Neurotensin Receptor (NTS) (AID 2283308)
# Summary of the method: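 Single-point duplicates at 25 uM, then concentration series to 50 uM max for hits, measured radioligand displacement on rat forebrain membrane preparations. Bound label counted by filtration scintillation at 1 h; signal loss relative to DMSO fitted.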
# [9] = molecular target: human Ephrin type-A Receptor 2 (EphA2), EPHA2 (gene 1969) (UniProt P29317); experiment: NVS_ENZ_hEphA2: NovaScreen (NVS) Enzymatic Assay for human Ephrin type-A Receptor 2 (EphA2) (AID 2283155)
# Summary of the method: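 Enzyme activity of recombinant EphA2 read by fluorescence after mobility-shift separation, 1 h after dosing. Chemicals first tested at 25 uM (duplicate); those passing threshold run as concentration series, top 50 uM, single replicate, relative to DMSO.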
# [10] = molecular target: human Protein Tyrosine Phosphatase Receptor Type C (PTPRC), PTPRC (gene 5788) (UniProt P08575); experiment: NVS_ENZ_hPTPRC: NovaScreen (NVS) Enzymatic Assay for human Protein Tyrosine Phosphatase Receptor Type C (PTPRC) (AID 2283212)
# Summary of the method: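 Absorbance-based phosphatase activity of human PTPRC protein extracted from yeast was measured 1 h post-dosing. Compounds first tested at 25 uM in duplicate, then those passing threshold in singleton concentration series to 50 uM.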
# [11] = molecular target: Voltage-dependent N-type calcium channel subunit alpha-1B (Rattus norvegicus) (UniProt Q02294); experiment: NVS_IC_rCaChN: NovaScreen (NVS) Ion Channel Assay for rat Calcium Channel, Type N (CaChN) (AID 2283317)
# [12] = molecular target: human Raf-1 Proto-Oncogene, serine/threonine Kinase (RAF1), RAF1 (gene 5894) (UniProt P04049); experiment: NVS_ENZ_hRAF1: NovaScreen (NVS) Enzymatic Assay for human Raf-1 Proto-Oncogene, serine/threonine Kinase (RAF1) (AID 2283216)
# Summary of the method: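 Single-point screening at 25 uM (duplicate), followed by singleton concentration-response to 50 uM maximum for chemicals exceeding threshold. Enzyme activity from fluorescent substrate-product mobility-shift separation after 1 h, relative to DMSO.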
# [13] = molecular target: human NIMA (Never In Mitosis Gene A)-Related Kinase 2 (NEK2), NEK2 (gene 4751) (UniProt P51955); experiment: NVS_ENZ_hNEK2: NovaScreen (NVS) Enzymatic Assay for human NIMA (Never In Mitosis Gene A)-Related Kinase 2 (NEK2) (AID 2283188)
# Summary of the method: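 Compounds were first screened in duplicate at 25 uM, with actives followed up in concentration series. Recombinant NEK2 activity, cell-free, was read 1 h after dosing by fluorescence intensity after mobility-shift separation. Signal loss was scored against DMSO.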
# [14] = molecular target: human Phosphatase and Tensin Homolog (PTEN), PTEN (gene 5728) (UniProt P60484); experiment: NVS_ENZ_hPTEN: NovaScreen (NVS) Enzymatic Assay for human Phosphatase and Tensin Homolog (PTEN) (AID 2283203)
# Summary of the method: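 Loss of fluorescent product signal after mobility-shift separation reports PTEN activity, recombinant human enzyme, 1 h after compound addition. Single 25 uM duplicate screen, then concentration-response on actives; DMSO baseline.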
# [15] = molecular target: human Tyrosine Protein Kinase Receptor Tie-2 (Tie2), TEK (gene 7010) (UniProt Q02763); experiment: NVS_ENZ_hTie2: NovaScreen (NVS) Enzymatic Assay for human Tyrosine Protein Kinase Receptor Tie-2 (Tie2) (AID 2283225)
# Summary of the method: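 Substrate and product were separated by mobility shift and detected by fluorescence after a 1-hour reaction with recombinant Tie2. Chemicals passing a 25 uM single-point screen were titrated to a maximum of 50 uM. Results were normalized to DMSO baseline.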
# [16] = molecular target: human p21 Activated Kinase 4 (PAK4), PAK4 (gene 10298) (UniProt O96013); experiment: NVS_ENZ_hPAK4: NovaScreen (NVS) Enzymatic Assay for human p21 Activated Kinase 4 (PAK4) (AID 2283189)
# Summary of the method: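 Extracted PAK4 enzyme activity read by fluorescence with mobility-shift separation 1 h after chemical addition. Duplicate single-concentration screen at 25 uM, DMSO as negative control.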
# [17] = molecular target: human Neonicotinoid receptor (NNR), CHRNA2 (gene 1135) (UniProt Q15822); experiment: NVS_LGIC_hNNR_NBungSens: NovaScreen (NVS) Ligand-Gated Ion Channel Assay for human Neonicotinoid receptor (NNR) (AID 2283313)
# Summary of the method: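 Compounds first screened in duplicate at 25 uM, then actives re-tested in single-replicate dose series up to 50 uM. Binding measured as displacement of specific radioligand from neuroblastoma membrane receptors after 2 h, scintillation read on filters.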
# [18] = molecular target: Norway rat Vesicular Monoamine Transporter (VMAT2), neurotransmitter transporter, Slc18a2 (gene 25549) (UniProt Q01827); experiment: NVS_TR_rVMAT2: NovaScreen (NVS) Transporter Assay for Norway rat Vesicular Monoamine Transporter (VMAT2), neurotransmitter transporter (AID 2283376);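 note: actives lower the bound radioligand signal below the DMSO level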
# Summary of the method: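 Using rat forebrain membranes, specific radioligand binding to VMAT2 was measured by filtration and scintillation counting after 1 hour. Chemicals screened at 25 uM in duplicate, actives retested in concentration series, DMSO baseline.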
# [19] = molecular target: rat Corticotropin Releasing Factor Receptor (CRF), Crhr1 (gene 58959) (UniProt P35353); experiment: NVS_GPCR_rCRF: NovaScreen (NVS) G Protein-Coupled Receptor Assay for rat Corticotropin Releasing Factor Receptor (CRF) (AID 2283300)
# Summary of the method: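 Single-concentration (25 uM, duplicate) radioligand binding on rat cortical membrane preparations, counted by scintillation after 2 h. Activity scored as signal loss relative to DMSO negative control.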
# [20] = Tanguay_ZF_120hpf_MUSC: Oregon State University Tanguay Lab 120 Hour Post-fertilization zebrafish Assay for Muscle Malformation (AID 2284401; active = hit-call score of the fitted dose curve at least 0.9, where 1 is the maximum; inactive = score below 0.9)
# Summary of the method: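 Scored as a binary brightfield endpoint at 120 hpf, fitted versus DMSO. Single dechorionated wild-type (Tropical 5D) zebrafish embryos per well, statically exposed at 28C from 6 hpf onward with final DMSO 0.64%.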
# [21] = molecular target: rat Gamma-Aminobutyric Acid Type A Receptor BDZ, alpha 6 site (GABARa6), Gabra6 (gene 29708) (UniProt P30191); experiment: NVS_LGIC_rGABARa6: NovaScreen (NVS) Ligand-Gated Ion Channel Assay for rat Gamma-Aminobutyric Acid Type A Receptor BDZ, alpha 6 site (GABARa6) (AID 2283339)
# Summary of the method: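 Actives from a 25 uM duplicate screen were retested in concentration series (max 50 uM). Specific radioligand displacement from rat cerebellar membranes was counted by filter-based scintillation at 1 h; DMSO served as baseline.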
# [22] = molecular target: bovine Gamma-Aminobutyric Acid Type A Receptor BDZ, alpha 1 site (GABARa1), GABRA1 (gene 780973) (UniProt P08219); experiment: NVS_LGIC_bGABARa1: NovaScreen (NVS) Ligand-Gated Ion Channel Assay for bovine Gamma-Aminobutyric Acid Type A Receptor BDZ, alpha 1 site (GABARa1) (AID 2283321)
# Summary of the method: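 Bovine cortex membrane preparation, benzodiazepine site on GABA-A alpha1; specific radioligand displacement read after 0.75 h by filtration and scintillation. Screen at 25 uM, then singleton titrations up to 50 uM; DMSO baseline.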
# [23] = molecular target: rat Monoamine Oxidase, MAO-B, Peripheral (MAOBP), Maob (gene 25750) (UniProt P19643); experiment: NVS_ENZ_rMAOBP: NovaScreen (NVS) Enzymatic Assay for rat Monoamine Oxidase, MAO-B, Peripheral (MAOBP) (AID 2283242)
# [24] = molecular target: rat Oxytocin Receptor (OXT), Oxtr (gene 25342) (UniProt P70536); experiment: NVS_GPCR_rOXT: NovaScreen (NVS) G Protein-Coupled Receptor Assay for rat Oxytocin Receptor (OXT) (AID 2283330)
# Summary of the method: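 Binding to rat uterine membrane receptor was followed by scintillation counting of filter-trapped radioligand after 1 h. A 25 uM duplicate single-point screen preceded concentration series with a top of 50 uM. Signal loss was analysed relative to DMSO.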
# Sequence of human Epidermal Growth Factor Receptor (EGFR), EGFR (gene 1956) (P00533 whole entry, looked up): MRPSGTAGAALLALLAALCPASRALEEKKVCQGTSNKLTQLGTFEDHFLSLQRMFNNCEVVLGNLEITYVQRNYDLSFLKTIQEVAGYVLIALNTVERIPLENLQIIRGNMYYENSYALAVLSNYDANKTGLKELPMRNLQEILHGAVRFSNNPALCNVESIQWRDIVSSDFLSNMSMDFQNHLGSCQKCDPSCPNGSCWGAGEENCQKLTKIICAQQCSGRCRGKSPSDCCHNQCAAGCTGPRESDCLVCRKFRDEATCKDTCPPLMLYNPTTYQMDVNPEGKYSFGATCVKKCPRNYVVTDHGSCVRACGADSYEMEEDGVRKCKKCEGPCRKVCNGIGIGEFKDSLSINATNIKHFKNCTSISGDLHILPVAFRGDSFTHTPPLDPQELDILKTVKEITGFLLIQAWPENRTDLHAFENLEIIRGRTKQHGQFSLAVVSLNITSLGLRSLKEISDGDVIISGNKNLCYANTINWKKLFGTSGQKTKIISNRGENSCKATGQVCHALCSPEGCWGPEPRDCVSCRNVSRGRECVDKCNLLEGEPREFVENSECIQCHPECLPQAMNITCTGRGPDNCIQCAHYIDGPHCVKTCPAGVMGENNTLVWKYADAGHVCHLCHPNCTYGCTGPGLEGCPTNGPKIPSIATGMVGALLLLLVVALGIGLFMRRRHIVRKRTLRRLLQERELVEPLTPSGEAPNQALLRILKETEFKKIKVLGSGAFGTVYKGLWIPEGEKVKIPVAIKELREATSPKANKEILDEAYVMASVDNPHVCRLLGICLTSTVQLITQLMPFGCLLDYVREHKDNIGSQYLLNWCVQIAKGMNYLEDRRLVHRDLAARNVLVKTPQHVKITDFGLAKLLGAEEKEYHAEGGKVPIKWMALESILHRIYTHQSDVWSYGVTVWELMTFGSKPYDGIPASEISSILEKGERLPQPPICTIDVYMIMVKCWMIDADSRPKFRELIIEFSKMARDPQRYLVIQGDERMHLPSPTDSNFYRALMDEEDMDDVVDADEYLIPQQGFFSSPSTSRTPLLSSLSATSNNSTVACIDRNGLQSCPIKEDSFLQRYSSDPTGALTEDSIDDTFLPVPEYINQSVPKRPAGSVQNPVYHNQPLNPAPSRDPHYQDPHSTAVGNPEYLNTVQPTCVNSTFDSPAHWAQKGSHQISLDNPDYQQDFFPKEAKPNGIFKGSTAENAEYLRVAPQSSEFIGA
# Sequence of human Fibroblast Growth Factor Receptor 1 (FGFR1), FGFR1 (gene 2260) (P11362 whole entry, looked up): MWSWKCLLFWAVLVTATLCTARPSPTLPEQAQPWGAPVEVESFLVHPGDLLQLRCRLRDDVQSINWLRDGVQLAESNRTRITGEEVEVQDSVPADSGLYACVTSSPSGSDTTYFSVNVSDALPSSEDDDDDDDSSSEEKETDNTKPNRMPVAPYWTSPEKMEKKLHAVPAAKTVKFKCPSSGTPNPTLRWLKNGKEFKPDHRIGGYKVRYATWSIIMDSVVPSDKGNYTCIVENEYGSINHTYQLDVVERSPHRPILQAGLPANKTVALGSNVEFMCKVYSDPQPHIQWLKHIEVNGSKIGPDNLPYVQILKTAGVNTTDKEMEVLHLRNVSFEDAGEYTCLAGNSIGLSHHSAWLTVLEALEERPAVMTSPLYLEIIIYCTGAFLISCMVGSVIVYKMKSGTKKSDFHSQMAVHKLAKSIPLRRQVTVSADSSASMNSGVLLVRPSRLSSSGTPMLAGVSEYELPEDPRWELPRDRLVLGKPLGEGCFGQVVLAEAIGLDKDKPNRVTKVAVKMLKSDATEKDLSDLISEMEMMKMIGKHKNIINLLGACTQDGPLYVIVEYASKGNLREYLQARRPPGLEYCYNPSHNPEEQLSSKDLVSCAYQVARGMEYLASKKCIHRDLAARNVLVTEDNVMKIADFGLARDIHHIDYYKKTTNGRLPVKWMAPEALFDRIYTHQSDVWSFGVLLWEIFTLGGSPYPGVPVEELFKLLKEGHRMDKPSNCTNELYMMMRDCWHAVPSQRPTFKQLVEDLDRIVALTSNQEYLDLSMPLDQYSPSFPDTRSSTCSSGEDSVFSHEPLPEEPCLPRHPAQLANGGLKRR
# Sequence of Protein deacetylase HDAC6 (Homo sapiens) (Q9UBN7 whole entry, looked up): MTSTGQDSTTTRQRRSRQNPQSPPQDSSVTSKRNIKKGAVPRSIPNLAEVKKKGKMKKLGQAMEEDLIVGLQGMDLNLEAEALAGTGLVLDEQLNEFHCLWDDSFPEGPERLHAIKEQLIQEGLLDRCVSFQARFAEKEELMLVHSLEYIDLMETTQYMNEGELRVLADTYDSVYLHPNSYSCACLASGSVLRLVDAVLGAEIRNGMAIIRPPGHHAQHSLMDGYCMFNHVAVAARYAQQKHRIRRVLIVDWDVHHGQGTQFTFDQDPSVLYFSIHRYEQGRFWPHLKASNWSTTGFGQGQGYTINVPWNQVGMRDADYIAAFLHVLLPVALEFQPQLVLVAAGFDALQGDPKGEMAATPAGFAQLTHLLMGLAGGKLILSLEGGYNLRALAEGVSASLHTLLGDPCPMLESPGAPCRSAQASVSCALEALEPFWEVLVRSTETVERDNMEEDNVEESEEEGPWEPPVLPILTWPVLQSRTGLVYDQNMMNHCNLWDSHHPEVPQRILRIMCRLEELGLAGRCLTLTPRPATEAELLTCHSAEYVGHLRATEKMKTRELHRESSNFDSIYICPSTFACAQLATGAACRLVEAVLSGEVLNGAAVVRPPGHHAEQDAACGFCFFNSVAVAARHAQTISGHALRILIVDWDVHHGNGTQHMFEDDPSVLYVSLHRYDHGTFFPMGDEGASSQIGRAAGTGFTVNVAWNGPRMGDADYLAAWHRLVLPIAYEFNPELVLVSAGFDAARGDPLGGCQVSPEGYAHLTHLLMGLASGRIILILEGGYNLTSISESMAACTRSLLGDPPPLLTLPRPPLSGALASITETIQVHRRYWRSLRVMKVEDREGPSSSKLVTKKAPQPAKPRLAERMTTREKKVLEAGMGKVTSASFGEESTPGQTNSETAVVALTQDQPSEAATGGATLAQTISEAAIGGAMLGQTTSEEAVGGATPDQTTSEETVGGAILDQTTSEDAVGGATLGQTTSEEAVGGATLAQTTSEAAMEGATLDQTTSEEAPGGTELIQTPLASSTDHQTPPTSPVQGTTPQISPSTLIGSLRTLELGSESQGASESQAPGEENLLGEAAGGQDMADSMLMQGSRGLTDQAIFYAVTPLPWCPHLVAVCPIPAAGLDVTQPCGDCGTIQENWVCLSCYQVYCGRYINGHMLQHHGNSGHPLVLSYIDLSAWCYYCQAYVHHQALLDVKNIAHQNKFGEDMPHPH
# Sequence of bovine Gamma-Aminobutyric Acid Type A Receptor BDZ, alpha 1 site (GABARa1), GABRA1 (gene 780973) (P08219 whole entry, looked up): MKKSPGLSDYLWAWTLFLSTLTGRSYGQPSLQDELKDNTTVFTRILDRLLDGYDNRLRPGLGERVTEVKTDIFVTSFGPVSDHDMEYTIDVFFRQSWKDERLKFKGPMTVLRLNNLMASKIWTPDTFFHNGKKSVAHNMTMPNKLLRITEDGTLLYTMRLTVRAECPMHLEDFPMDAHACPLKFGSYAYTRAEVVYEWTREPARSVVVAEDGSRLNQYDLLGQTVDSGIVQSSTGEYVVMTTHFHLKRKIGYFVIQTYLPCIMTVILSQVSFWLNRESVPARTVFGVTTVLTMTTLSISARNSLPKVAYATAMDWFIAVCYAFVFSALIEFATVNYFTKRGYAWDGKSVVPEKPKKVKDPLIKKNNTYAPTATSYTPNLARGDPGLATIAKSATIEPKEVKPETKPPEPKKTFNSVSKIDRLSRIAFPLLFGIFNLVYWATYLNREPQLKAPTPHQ
# Sequence of rat Gamma-Aminobutyric Acid Type A Receptor BDZ, alpha 6 site (GABARa6), Gabra6 (gene 29708) (P30191 whole entry, looked up): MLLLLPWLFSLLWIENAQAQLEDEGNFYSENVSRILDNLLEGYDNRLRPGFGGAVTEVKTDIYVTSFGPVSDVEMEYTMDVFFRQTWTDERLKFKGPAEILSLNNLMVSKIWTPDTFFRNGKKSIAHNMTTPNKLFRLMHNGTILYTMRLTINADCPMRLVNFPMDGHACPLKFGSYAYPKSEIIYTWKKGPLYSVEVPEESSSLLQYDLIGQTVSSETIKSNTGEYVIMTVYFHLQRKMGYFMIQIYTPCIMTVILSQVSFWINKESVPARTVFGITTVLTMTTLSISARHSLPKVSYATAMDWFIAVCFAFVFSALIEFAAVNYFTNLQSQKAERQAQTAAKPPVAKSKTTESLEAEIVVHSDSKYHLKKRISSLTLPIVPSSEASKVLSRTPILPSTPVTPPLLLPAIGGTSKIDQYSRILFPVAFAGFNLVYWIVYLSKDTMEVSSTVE
# Sequence of human Mitogen-Activated Protein Kinase 1 (MAPK 1), MAPK1 (gene 5594) (P28482 whole entry, looked up): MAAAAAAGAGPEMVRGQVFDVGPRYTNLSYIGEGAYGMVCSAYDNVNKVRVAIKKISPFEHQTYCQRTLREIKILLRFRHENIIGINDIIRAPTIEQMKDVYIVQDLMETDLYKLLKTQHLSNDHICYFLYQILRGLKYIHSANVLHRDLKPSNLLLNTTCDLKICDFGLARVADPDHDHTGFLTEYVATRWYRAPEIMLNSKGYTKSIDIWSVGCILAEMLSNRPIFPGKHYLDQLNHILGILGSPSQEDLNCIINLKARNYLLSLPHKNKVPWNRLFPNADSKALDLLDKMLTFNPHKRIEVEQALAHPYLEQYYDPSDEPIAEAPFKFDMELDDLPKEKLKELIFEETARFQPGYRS
# Sequence of Norway rat Vesicular Monoamine Transporter (VMAT2), neurotransmitter transporter, Slc18a2 (gene 25549) (Q01827 whole entry, looked up): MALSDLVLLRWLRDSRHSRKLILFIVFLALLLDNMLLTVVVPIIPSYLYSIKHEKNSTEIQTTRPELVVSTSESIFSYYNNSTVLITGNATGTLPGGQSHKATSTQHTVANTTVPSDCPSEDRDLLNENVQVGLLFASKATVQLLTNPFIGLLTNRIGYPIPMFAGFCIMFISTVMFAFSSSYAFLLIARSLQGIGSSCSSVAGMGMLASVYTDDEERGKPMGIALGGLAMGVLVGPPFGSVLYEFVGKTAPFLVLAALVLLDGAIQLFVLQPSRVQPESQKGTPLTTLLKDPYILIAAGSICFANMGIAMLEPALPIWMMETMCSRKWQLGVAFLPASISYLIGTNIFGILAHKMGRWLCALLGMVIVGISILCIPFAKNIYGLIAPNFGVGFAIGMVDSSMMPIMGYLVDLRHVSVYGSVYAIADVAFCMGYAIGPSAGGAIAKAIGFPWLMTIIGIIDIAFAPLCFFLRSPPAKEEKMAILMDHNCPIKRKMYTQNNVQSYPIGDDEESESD
smiles,measurement,setting,value
CCOC(=O)CC(CC(=O)OCC)(OC(C)=O)C(=O)OCC,outcome,[1],inactive
same,AC50,[2],25 µM (active)
CC(=O)Oc1ccccc1C(=O)O,outcome,[3],inactive
same,outcome,[4],inactive
On1ccccc1=S,outcome,[5],inactive
Cc1cn([C@H]2C[C@H](N=[N+]=[N-])[C@@H](CO)O2)c(=O)[nH]c1=O,outcome,[6],inactive
same,outcome,[7],inactive
same,outcome,[8],inactive
CC(C)c1cccc(C(C)C)c1,outcome,[9],inactive
same,outcome,[10],inactive
same,outcome,[11],inactive
Cc1occc(=O)c1O,outcome,[5],inactive
Cc1ccc(Cl)cc1,outcome,[9],inactive
CCO[Si](CCCNC(N)=O)(OCC)OCC,outcome,[3],inactive
same,outcome,[12],inactive
Cc1ccc2ncccc2c1,outcome,[3],inactive
same,outcome,[13],inactive
same,outcome,[14],inactive
same,outcome,[12],inactive
same,outcome,[15],inactive
COc1c(Cl)ccc(Cl)c1C(=O)O,outcome,[3],inactive
Cc1[nH]cnc1C[C@H]1CCc2c(C)c3ccccc3n2C1=O,outcome,[5],inactive
same,outcome,[16],inactive
same,outcome,[17],inactive
same,AC50,[18],0.755 µM (active)
CCCCCCCCCCCCc1ccccc1,outcome,[5],inactive
O=C(O)c1cccc(C[C@@H]2COc3ccc(OCc4nc5cc(F)ccc5s4)cc3[C@@H]2O)c1,outcome,[6],inactive
same,outcome,[7],inactive
same,outcome,[19],inactive
same,outcome,[18],inactive
OCCC(F)(F)C(F)(F)C(F)(F)C(F)(F)C(F)(F)C(F)(F)F,outcome,[6],inactive
same,outcome,[20],inactive
CCCc1cc(=O)[nH]c(=S)[nH]1,outcome,[5],inactive
same,outcome,[7],inactive
CC(C)(C)CC(C)(C)c1ccc(O)c(-n2nc3ccccc3n2)c1,outcome,[6],inactive
same,outcome,[21],inactive
O=C(OCCOCCOC(=O)c1ccccc1)c1ccccc1,outcome,[6],inactive
same,AC50,[22],1.4 µM (active)
same,outcome,[21],inactive
NC=O,outcome,[3],inactive
CC(N)=O,outcome,[5],inactive
same,outcome,[23],inactive
CC(C)(O)c1ccc(CNC(=O)c2cccnc2Oc2ccc(F)cc2)cc1,outcome,[6],inactive
CC[C@H](C)[C@@H](C(=O)O)n1sc2ccccc2c1=O,outcome,[6],inactive
same,outcome,[22],inactive
same,outcome,[21],inactive
COCC(C)OCC(C)OCC(C)O (stereo not drawn),outcome,[6],inactive
same,outcome,[11],inactive
COCc1nnc(-c2ccc[n+]([O-])c2)n1-c1c(Cl)c(Cl)cc2[nH]c(=O)c(=O)[nH]c12,outcome,[6],inactive
same,outcome,[22],inactive
CCN(CC)C(=O)c1cc(S(=O)(=O)Cc2ccccc2)c(N2CCC(c3ccccc3)CC2)cc1N(CC)CCN(C)C,outcome,[6],inactive
same,outcome,[15],inactive
same,AC50,[24],6.13 µM (active)
